In all, about 420,000 compounds went through this assay and about 540 (0.13%) were called active. This excerpt belongs to a sample that is enriched for actives. A number with no mark means an inactive call. No stated cut-off is given here; in the data, active means activity change below about -50%; inconclusive means mostly about -30% to -49%; inactive means weaker than that.

Activity change, negative = inhibition data for 53 compounds are collected here from PubChem BioAssay AID1346378 (National Center for Advancing Translational Sciences (NCATS), 2018).

Chain of Phosphatidylinositol 4-kinase type 2-alpha (Homo sapiens) (Q9BTU6 whole entry, looked up): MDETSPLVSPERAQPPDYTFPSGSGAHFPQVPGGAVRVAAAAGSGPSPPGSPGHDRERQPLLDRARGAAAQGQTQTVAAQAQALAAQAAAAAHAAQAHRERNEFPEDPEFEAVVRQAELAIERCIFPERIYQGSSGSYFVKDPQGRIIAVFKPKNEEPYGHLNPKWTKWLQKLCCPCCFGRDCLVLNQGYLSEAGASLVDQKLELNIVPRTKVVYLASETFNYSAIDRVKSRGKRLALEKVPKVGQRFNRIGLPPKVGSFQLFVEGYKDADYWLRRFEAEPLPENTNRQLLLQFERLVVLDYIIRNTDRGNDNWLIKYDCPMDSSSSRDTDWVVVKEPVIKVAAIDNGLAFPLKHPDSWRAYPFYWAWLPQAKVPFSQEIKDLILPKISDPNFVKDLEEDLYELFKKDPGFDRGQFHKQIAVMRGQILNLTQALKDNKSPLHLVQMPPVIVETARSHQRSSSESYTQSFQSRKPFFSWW

The test has as its target Phosphatidylinositol 4-kinase type 2-alpha (Homo sapiens) (UniProt Q9BTU6). The test is described as follows: qHTS for small molecular inhibitors of PI4K2A.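 On Activity change, negative = inhibition: -100% = wells without enzyme as full effect.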 The conditions noted are these: purified PI4K2A, ADP-Glo luminescence, 1 h; at 76.9 µM, active compounds read low. In short, it runs like this: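 ADP-Glo luminescence measured ADP generated by PI4K2A enzyme (4 ug/mL before mixing) with 1.2 mM PI substrate (pre-mix) and 300 microM ATP (pre-mix). Tris pH7.5 buffer with MgCl2, Triton X-100; 1 h reaction at ambient temperature.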
For orientation: qHTS replaces the single test concentration by a dilution series.
For the compound `CCC(=O)Nc1ccc2nc(SCC(=O)N3CCc4ccccc43)sc2c1`, the activity change, negative = inhibition was -5.07%.

For `COc1ccc(Nc2ncc(C(=O)Nc3cc(C)ccc3OC)c3ccccc23)cc1`, the activity change, negative = inhibition was 2.21%.

As to `O=C(CSc1nnc(-c2ccccc2F)o1)Nc1cccc(C(F)(F)F)c1`, the activity change, negative = inhibition was 2.53%.

As for `O=c1ccc2c(-c3ccccc3S(=O)(=O)O)c3ccc(O)c(O)c3oc-2c1O`, the activity change, negative = inhibition was -68% (active).

As to `O=C1COc2ccc(C(=O)COC(=O)c3ccccc3Cl)cc2N1`, the activity change, negative = inhibition is 1.21%.

Turning to `COc1ccccc1N1CCN(C2C(=O)c3ccccc3N2C(C)=O)CC1` (stereo not drawn), the activity change, negative = inhibition is 2.81%.

For `O=C(OCc1ccccc1)c1ccc(O)cc1`, the activity change, negative = inhibition was -0.636%.

Take `CCOCCn1ccc2c(OCC(=O)NCc3ccc(C)cc3)cccc2c1=O`: the activity change, negative = inhibition is -5.41%.

As for `NC1CCN(O)C1=O` (stereo not drawn), the activity change, negative = inhibition is 0.196%.

Consider `CCCCCn1c(=O)[nH]c2cc(C(=O)NCCN(C)CCCC)ccc2c1=O`, for which the activity change, negative = inhibition was 3.6%.

Consider `NNC(=O)c1cnn(-c2ccccc2)c1C(F)(F)F`, for which the activity change, negative = inhibition was 3.06%.

With `Cc1ccc2oc(=O)c3cnn(CC(=O)NCc4ccccc4Cl)c3c2c1`, the activity change, negative = inhibition was 2.09%.

As to `CC(C)Sc1oc(-c2cccs2)nc1S(=O)(=O)c1ccc(Cl)cc1`, the activity change, negative = inhibition is 2.5%.

In the case of `CCOc1ccc(N/C=C/C(=O)c2ccccc2)cc1`, the activity change, negative = inhibition was -50.8% (active).

On to `O=C1/C(=C\c2ccc([N+](=O)[O-])cc2)CS(=O)(=O)C/C1=C/c1ccc([N+](=O)[O-])cc1`, for which the activity change, negative = inhibition is -53% (active).

As to `Nc1ncnc2c1c(I)cn2[C@@H]1C[C@H](N)[C@@H](O)[C@H]1O`, the activity change, negative = inhibition was -21.5%.

As to `COc1cccc(/C=N/NC(=O)C(=O)N2CCCC2)c1`, the activity change, negative = inhibition is -2.13%.

Regarding `CCCOC(=O)c1c(NC(=O)c2cc3nc(-c4ccc(OC)cc4)cc(C(F)(F)F)n3n2)sc2c1CCCC2`, the activity change, negative = inhibition was -1.38%.

As for `CCc1ccc(NC(=O)c2cnc3c(-c4ccccc4)c(C)nn3c2C)cc1`, the activity change, negative = inhibition was 0.0021%.

Consider `CCOc1ccc(NC(=O)Cn2c(=O)n(CCCC(=O)NCc3ccc4c(c3)OCO4)c(=O)c3ccccc32)cc1`, for which the activity change, negative = inhibition is -1.29%.

Consider `CC1CC2C3CCC4=CC(=O)C=C[C@]4(C)[C@@]3(F)[C@@H](O)C[C@]2(C)[C@@]1(O)C(=O)CO` (stereo partly drawn), for which the activity change, negative = inhibition was 2.22%.

Regarding `Cc1nn2c(=O)cc(COC(=O)c3cccc(NC(=O)COc4ccccc4Cl)c3)nc2s1`, the activity change, negative = inhibition is 3.91%.

In the case of `O=C(COc1cccc(F)c1)Oc1ccc(C(=O)c2ccccc2)cc1`, the activity change, negative = inhibition was -2.11%.

For `Oc1ccc(Cn2cc[nH]c2=S)cc1`, the activity change, negative = inhibition was 2.19%.

With `Cc1ccccc1OCc1nc2c3cnn(-c4ccccc4F)c3ncn2n1`, the activity change, negative = inhibition was -3.76%.

For `CC(=O)c1c(C)n(S(=O)(=O)c2ccc(Cl)cc2)c2ccc(NS(=O)(=O)c3ccc(Cl)cc3)cc12`, the activity change, negative = inhibition is 2.95%.

As for `Cc1ccc(-n2nc(C)c(C(=O)O)c2-n2cccc2)cc1`, the activity change, negative = inhibition is 3.8%.

On to `Nc1ccc2c3c(cccc13)C(=O)NC2=O`, for which the activity change, negative = inhibition was -1.25%.

Take `CCN(C(=O)Cn1cc(S(=O)(=O)N2CCN(c3ccccc3F)CC2)c2ccccc2c1=O)c1ccc(C)c(C)c1`: the activity change, negative = inhibition is -1.44%.

As for `COc1ccc(CCNC(=O)CCCn2c(=O)c3ccccc3n(Cc3ccc(F)cc3Cl)c2=O)cc1OC`, the activity change, negative = inhibition is 1.26%.

Take `Nc1ccc2nc3c(=O)[nH]c(=S)[nH]c3nc2c1`: the activity change, negative = inhibition is -58.2% (active).

Turning to `CC(C)(C)c1ccc(OCC(=O)N2CCC(c3nc4ccccc4s3)CC2)cc1`, the activity change, negative = inhibition is -3.91%.

As to `CCOc1cc(-c2nnc(SCC(=O)NC3CCCC3)nc2-c2ccc(OC)c(OCC)c2)ccc1OC`, the activity change, negative = inhibition was 1.43%.

Take `COc1cccc(C(=O)Nc2ccc3oc(-c4ccc5ccccc5c4)nc3c2)c1`: the activity change, negative = inhibition is -2.82%.

As for `Cc1cc(NS(=O)(=O)c2ccc3oc(=O)c4ncn(C)c4c3c2)ccc1Br`, the activity change, negative = inhibition was 3.97%.

Regarding `CCN1CCN(CCCNC(=O)c2ccc3c(c2)sc2nc(-c4ccc(OC)cc4)cn23)CC1`, the activity change, negative = inhibition was -72.4% (active).

`NCC[C@H](O)C(=O)N[C@@H]1C[C@H](N)[C@@H](O[C@H]2O[C@H](CN)[C@@H](O)[C@H](O)[C@@H]2O)[C@H](O)[C@@H]1O[C@H]1O[C@H](CO)[C@@H](O)[C@H](N)[C@@H]1O`: the activity change, negative = inhibition entry was “inactive”.

For the compound `COc1cccc(NC(=O)CN2C(=O)c3ccccc3Sc3ncccc32)c1`, the activity change, negative = inhibition is 0.541%.

`CCCn1c2ccccc2c2cnn(CC(=O)N(CC)c3cc(C)ccc3C)c(=O)c21`: the activity change, negative = inhibition is -0.786%.

For the compound `COc1ccc(-c2nc3ccccc3o2)cc1NC(=O)c1cc([N+](=O)[O-])ccc1N1CCOCC1`, the activity change, negative = inhibition was -1.07%.

`Cc1ccc2onc(CC(=O)N3CCN(c4ccc(Cl)cc4)CC3)c2c1`: the activity change, negative = inhibition was 2.89%.

For `CC1(C)O[C@@H]2[C@H](O1)[C@@H](CO)O[C@H]2n1c(N2CCCCC2)nc2c(N)ncnc21`, the activity change, negative = inhibition was -54.5% (active).

Take `C=CC1(C)CC(=O)C2(O)C(C)(O1)C(OC(C)=O)C(O)C1C(C)(C)CCC(O)C12C` (stereo not drawn): the activity change, negative = inhibition is -8.1%.

For `COc1cccc(-c2cc(C(=O)Nc3ccc(C)cc3)[nH]n2)c1`, the activity change, negative = inhibition is -3.12%.

On to `CC1(C)S[C@@H]2[C@H](N=CN3CCCCCC3)C(=O)N2[C@H]1C(=O)O`, for which the activity change, negative = inhibition is -3.84%.

Consider `CCc1ccc(CN(Cc2ccco2)C(=O)COc2ccc(Cl)c(C)c2)cc1`, for which the activity change, negative = inhibition is -7.93%.

Consider `CCOC(=O)c1cc2c(=O)n3ccccc3nc2n(Cc2ccco2)c1=NC(=O)c1ccc(F)cc1`, for which the activity change, negative = inhibition is -8.37%.

As for `O=S(=O)(NCCc1nnc2ccc(SCc3ccc(Cl)cc3Cl)nn12)c1ccccc1`, the activity change, negative = inhibition was 1.68%.

With `CC1=NN(c2ccc(Cl)c(C(=O)O)c2)C(=O)/C1=C/c1ccc(-c2ccccc2[N+](=O)[O-])o1`, the activity change, negative = inhibition is -58.6% (active).

For the compound `CCc1ccc(/C=N/NC(=O)c2nnn(-c3nonc3N)c2CN2CCc3ccccc32)cc1`, the activity change, negative = inhibition is 2.23%.

Turning to `CN(C)c1cccc(C(=O)Nc2nc3ccc(S(=O)(=O)NC(C)(C)C)cc3s2)c1`, the activity change, negative = inhibition was 0.225%.

Turning to `Cn1c(=O)c2c(-c3ccccc3Br)n(Cc3ccccc3)cc2n(C)c1=O`, the activity change, negative = inhibition is -1.93%.

For `Cc1nonc1C(=O)N/N=C/c1ccc(O)cc1`, the activity change, negative = inhibition was -107% (active).
